Source: PubChem BioAssay (Tox21)
The source made the active and inactive calls. Calls come from the whole dose curve; as a rule, active = well fitted curve in the direction sought with a large enough effect in the repeat runs; inconclusive = weak or mixed curves; inactive = flat fitted curve, though single readings scatter. Non-standard residues stand in square brackets, D forms with d. Residues, ends and D or L forms follow the SMILES beside them. *: point of attachment. Sta = CC(C)C[C@H](N)[C@@H](O)CC(=O)O; Isovaleryl = CC(C)CC(=O)*

Assay: qHTS assay to test for compound auto fluorescence at 535 nm (green) in HEK293 cells (AID 720680)
Settings: green autofluorescence 485/535 nm; series mostly up to 91.3 µM; fluorescence, % of fluorescein: at the top concentration
% is set by controls: 0 for no effect and ±100 for the full control effect.

Structure (SMILES)	fluorescence, % of fluorescein	outcome
Cc1ccc(N)nc1	-0.051% (inactive)	
O=C(O)Cc1c(Cl)ccc(Cl)c1Cl	-0.0154% (inactive)	
Cc1ccccc1OCC(=O)O	-0.0001% (inactive)	
O=C(O)Cc1ccccc1Oc1ccc(Cl)cc1Cl	-0.225% [at 46 µM] (inactive)	
CN(C)CCc1c[nH]c2ccc(C[C@H]3COC(=O)N3)cc12	0.0363% [at 46 µM] (inactive)	
O=C(c1ccccc1)c1cccc(O)c1	0.0524% [at 95.7 µM] (inactive)	
Cc1ccccc1C#N	-0.0018% (inactive)	
CC(C)(C)NCC(O)COc1cccc2c1CCC(=O)N2 (centres undefined)	0.0295% [at 18.6 µM] (inactive)	
CCCCN(CCCC)CCCCCCN(CCCC)CCCC	0.0988% (inactive)	
CC[C@@]1(c2ccccc2)NC(=O)N(C)C1=O	0.135% [at 46 µM] (inactive)	
CC(=O)Oc1ccc(C(C)=O)cc1	-0.0882% [at 95.7 µM] (inactive)	
CN(C)c1cc(NC(=O)CNC(C)(C)C)c(O)c2c1C[C@H]1C[C@H]3[C@H](N(C)C)C(=O)C(C(N)=O)=C(O)[C@@]3(O)C(=O)C1=C2O	0.0027% [at 46 µM] (inactive)	
COC(=O)N/N=C/c1c[n+]([O-])c2ccccc2[n+]1[O-]	0.0298% [at 46 µM] (inactive)	
C=CCn1cc[n+](C)c1	-0.0934% [at 95.7 µM] (inactive)	
CCC(=O)OCCOc1ccccc1	-0.0116% (inactive)	
CC1=C(O)C(=O)CO1	0.0541% (inactive)	
CCCCC(CC)COC(=O)CC#N (centres undefined)	0.0219% (inactive)	

Structure (SMILES)	fluorescence, % of fluorescein	outcome
C[C@]12C=CC(=O)C=C1[C@@H](F)C[C@@H]1[C@@H]2[C@@H](O)C[C@@]2(C)[C@H]1CC[C@]2(O)C(=O)CO		inactive
COC(=O)/C=C(\C)CCC=C(C)C	0.0162% (inactive)	
CN(C)c1ccncc1	-0.0304% (inactive)	
C/C=C/C(=O)CCCC	-0.0759% (inactive)	
CCCC(=O)C(CC)Sc1ccoc1C (centres undefined)	0.0795% (inactive)	
CCCCC(CC)CCC(CC(C)C)OS(=O)(=O)O (centres undefined)		inactive
O=S(=O)(O)c1cc(I)c(O)c2ncccc12	-0.242% [at 46 µM] (inactive)	
COC(=O)c1c(C)cc(O)c(C)c1O	-0.0004% (inactive)	
CCCCCCCOC(C)=O	0.0386% (inactive)	
O=C[C@@H](O)[C@H](O)[C@H](O)CO	-0.126% (inactive)	
CCCCCC(=O)CC	-0.228% [at 95.7 µM] (inactive)	
CC(C)CC(=O)N[C@H](C(=O)N[C@H](C(=O)N[C@@H](CC(C)C)[C@@H](O)CC(=O)N[C@@H](C)C(=O)N[C@@H](CC(C)C)[C@@H](O)CC(=O)O)C(C)C)C(C)C (Isovaleryl-VV[Sta]A[Sta]-OH)	0.0264% [at 46 µM] (inactive)	
CCC(C)(C)C	0.0263% [at 95.7 µM] (inactive)	
CCCCCCCCOCCC#N	0.0001% (inactive)	
Cc1ccc(O)c([N+](=O)[O-])c1	-0.0256% [at 95.7 µM] (inactive)	
CC1(C)CC(N)CC(C)(C)N1	0.0158% (inactive)	
O=C(O)P(=O)(O)O	-0.0114% [at 46 µM] (inactive)	
